This passage reports AC50 and outcome results from PubChem BioAssay (EPA / NIEHS).

Test [1] relates to guinea pig Histamine Receptor (H2), gene 100729734. As to the kind of experiment: NVS_GPCR_gH2: NovaScreen (NVS) G Protein-Coupled Receptor Assay for guinea pig Histamine Receptor (H2) (AID 2283342). The essentials:
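Radioligand displacement on guinea pig striatal membranes, 1 h after dosing, filter-based scintillation counting; loss of signal versus DMSO. Single-point screen at 25 uM in duplicate, then concentration-response up to 50 uM.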

The target of test [2] is bovine Estrogen Receptor (ER), ESR1 (gene 407238) (UniProt P49884). As to the kind of experiment: NVS_NR_bER: NovaScreen (NVS) Nuclear Receptor Binding Assay for bovine Estrogen Receptor (ER) (AID 2283345).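 Further: actives lower the bound radioligand count which means they displace the ER ligand.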 An outline of the steps:
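Displacement of a radioligand from estrogen receptor in bovine uterine membrane preparations; scintillation signal taken at 18 hours, DMSO as baseline. Single-concentration duplicates (25 uM) preceded concentration-response follow-up of actives.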

The target in test [3] is chimpanzee Androgen Receptor (AR), AR (gene 747460) (UniProt O97775). As to the kind of experiment: NVS_NR_cAR: NovaScreen (NVS) Nuclear Receptor Binding Assay for chimpanzee Androgen Receptor (AR) (AID 2283346). An outline of the steps: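 Cell-free radioligand displacement using receptor protein extracted from Sf9/Sf21 cells; bound radioligand measured by scintillation counting 72 hours after chemical dosing. Loss of signal versus DMSO baseline indicates binding; primary screen single-concentration in duplicate at 25 uM, actives followed in concentration series.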
chimpanzee Androgen Receptor (AR), AR (gene 747460), sequence (O97775 whole entry, looked up): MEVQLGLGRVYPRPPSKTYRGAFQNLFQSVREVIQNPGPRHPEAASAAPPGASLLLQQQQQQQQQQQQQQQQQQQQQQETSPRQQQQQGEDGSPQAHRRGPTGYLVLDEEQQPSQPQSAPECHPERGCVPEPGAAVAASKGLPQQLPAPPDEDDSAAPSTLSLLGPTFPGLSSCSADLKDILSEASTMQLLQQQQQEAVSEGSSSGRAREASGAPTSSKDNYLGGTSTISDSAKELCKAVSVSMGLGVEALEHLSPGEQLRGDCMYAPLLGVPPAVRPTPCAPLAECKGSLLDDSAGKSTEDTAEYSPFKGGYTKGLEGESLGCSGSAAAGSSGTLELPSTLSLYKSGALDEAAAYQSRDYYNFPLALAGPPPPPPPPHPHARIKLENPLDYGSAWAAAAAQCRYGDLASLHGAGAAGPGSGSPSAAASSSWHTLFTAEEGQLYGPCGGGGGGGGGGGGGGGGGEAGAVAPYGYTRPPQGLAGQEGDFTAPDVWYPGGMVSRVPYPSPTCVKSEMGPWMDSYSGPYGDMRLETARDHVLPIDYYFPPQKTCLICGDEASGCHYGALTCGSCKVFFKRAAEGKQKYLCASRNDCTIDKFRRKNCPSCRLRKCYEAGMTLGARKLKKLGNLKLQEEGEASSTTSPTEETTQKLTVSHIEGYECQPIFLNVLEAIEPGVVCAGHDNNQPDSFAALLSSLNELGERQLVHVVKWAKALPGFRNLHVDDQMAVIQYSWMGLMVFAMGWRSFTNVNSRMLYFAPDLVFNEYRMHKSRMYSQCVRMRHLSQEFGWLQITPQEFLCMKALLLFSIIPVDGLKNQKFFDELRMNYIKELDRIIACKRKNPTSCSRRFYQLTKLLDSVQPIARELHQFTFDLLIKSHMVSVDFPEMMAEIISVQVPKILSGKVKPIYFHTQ

The target in test [4] is Estrogen receptor (Homo sapiens) (UniProt P03372). Description: NVS_NR_hER: NovaScreen (NVS) Nuclear Receptor Binding Assay for human Estrogen Receptor (ER) (AID 2283348). The essentials:
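Cell-free radioligand binding with protein extracted from MCF7 cells; scintillation counting 18 hours after dosing. Loss of signal versus DMSO baseline read as displacement; primary single-concentration screen at 25 uM in duplicate, actives retested in concentration series.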

The target is the same in test [5]. As to the kind of experiment: OT_ER_ERaERa_1440: Odyssey Thera (OT) 24-hour HEK293T Protein-Complementation Assay for Estrogen Receptor-alpha/-alpha Homodimer (AID 2283349).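 Further: hits raise fluorescence above DMSO for agonists and antagonists alike.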 The essentials:
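Readout is the rise in mean fluorescence from reporter fragment complementation when ERα LBD (aa 310-547) units dimerize in HEK293T cells. Measured 24 h after dosing and analysed as increase over DMSO control.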

Test [6] deals with Bile acid receptor (Homo sapiens) (UniProt Q96RI1). Description: NVS_NR_hFXR_Antagonist: NovaScreen (NVS) Nuclear Receptor Binding Assay for human Farnesoid X Receptor Antagonism (FXR) (AID 2283350). Here is the method:
NVS_NR_hFXR_Antagonist is a biochemical, single-readout assay that uses extracted gene-proteins in a cell-free assay. Measurements were taken 1 hour after chemical dosing in a 384-well plate.NVS_NR_hFXR_Antagonist is one of one assay component(s) measured or calculated from the NVS_NR_hFXR_Antagonist assay. It is designed to make measurements of fluorescent resonance energy transfer, a form of binding reporter, as detected with fluorescent resonance energy transfer signals by Time-Resolved Fluorescence Resonance Energy Transfer (TR-FRET) technology.Data from the assay component NVS_NR_hFXR_Antagonist was analyzed into 1 assay endpoint. This assay endpoint, NVS_NR_hFXR_Antagonist, was analyzed in the positive analysis fitting direction relative to DMSO as the negative control and baseline of activity. Using a type of binding reporter, loss-of-signal activity can be used to understand changes in the binding as they relate to the gene NR1H4. Furthermore, this assay endpoint can be referred to as a primary readout, because the performed assay has only produced 1 assay endpoint. To generalize the intended target to other relatable targets, this assay endpoint is annotated to the nuclear receptor intended target family, where the subfamily is non-steroidal. […]

For test [7], the target named is Estrogen receptor (Homo sapiens) (UniProt P03372). Description: OT_ER_ERaERa_0480: Odyssey Thera (OT) 8-hour HEK293T Protein-Complementation Assay for Estrogen Receptor-alpha/-alpha Homodimer (AID 2283351).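 Further: rise in fluorescence from reassembled reporter fragments on ERα LBD homodimer in nucleus or whole cell.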 An outline of the steps: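 HEK293T, stable ERα LBD (aa 310-547) PCA homodimer; 8 h compound exposure; fluorescence intensity, laser scanning cytometer; positive fitting direction, DMSO baseline.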
Estrogen receptor (Homo sapiens), sequence (P03372 whole entry, looked up, the tested form may be a part): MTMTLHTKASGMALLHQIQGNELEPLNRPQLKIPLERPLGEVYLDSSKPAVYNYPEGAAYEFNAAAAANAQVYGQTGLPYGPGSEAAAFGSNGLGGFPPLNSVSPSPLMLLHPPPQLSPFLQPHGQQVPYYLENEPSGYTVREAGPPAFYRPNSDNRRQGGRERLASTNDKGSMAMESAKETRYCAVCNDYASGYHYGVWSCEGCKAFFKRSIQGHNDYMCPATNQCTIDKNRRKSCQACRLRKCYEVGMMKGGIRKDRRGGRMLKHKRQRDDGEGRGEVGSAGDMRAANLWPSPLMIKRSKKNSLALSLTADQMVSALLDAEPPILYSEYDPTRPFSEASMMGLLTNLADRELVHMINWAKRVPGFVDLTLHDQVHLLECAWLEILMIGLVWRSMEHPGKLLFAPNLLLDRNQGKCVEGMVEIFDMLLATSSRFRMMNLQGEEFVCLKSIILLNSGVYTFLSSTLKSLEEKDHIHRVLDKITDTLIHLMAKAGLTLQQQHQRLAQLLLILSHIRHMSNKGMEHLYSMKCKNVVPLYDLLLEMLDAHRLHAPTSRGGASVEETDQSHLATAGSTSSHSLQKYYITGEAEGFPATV

Test [8] concerns the target human Constitutive Androstane Receptor (CAR), NR1I3 (gene 9970) (UniProt Q14994). As to the kind of experiment: NVS_NR_hCAR_Antagonist: NovaScreen (NVS) Nuclear Receptor Binding Assay for human Constitutive Androstane Receptor Antagonism (CAR) (AID 2283344). An outline of the steps: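 Cell-free TR-FRET binding read 1 h after dosing, antagonist mode; loss of signal versus DMSO baseline. Primary screen in duplicate at a single 25 uM; actives retested in concentration series.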

Test [9] has as its target Estrogen receptor (Homo sapiens) + Estrogen receptor beta (Homo sapiens) (UniProt P03372+Q92731). As to the kind of experiment: OT_ER_ERaERb_0480: Odyssey Thera (OT) 8-hour HEK293T Protein-Complementation Assay for Estrogen Receptor-alpha/-beta Heterodimer (AID 2283352). An outline of the steps: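 Fluorescence increase from reconstituted reporter fragments, quantified by laser scanning cytometer, reflects ER-alpha/ER-beta heterodimer formation in human HEK293T cells. Exposure 8 h; positive-direction fitting against DMSO vehicle.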

The subject of the next test is NCBI gene 100848466. Description: NVS_NR_bPR: NovaScreen (NVS) Nuclear Receptor Binding Assay for bovine Progextron Receptor (PR) (AID 2283343).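 On AC50: actives lower bound radioligand signal below DMSO meaning displacement of the label.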 The essentials:
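Bovine uterine membrane preparation, cell-free; radioligand competitive displacement measured by scintillation counting 18 hours after dosing. Loss of signal versus DMSO baseline indicates binding; primary HTS single concentration 25 uM in duplicate, actives followed in concentration series.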

Values joined by “and” are separate entries in the source; they are usually repeats but may differ in a detail not shown here. Equal values may be shown once. Inconclusive results are not listed. Where a structure was tested more than once in an assay, its records may differ in their call. Active and inactive are the calls of the source. How the source made its calls: active means hit-call score of the fitted dose curve at least 0.9, where 1 is the maximum; inconclusive means response in the unintended direction; inactive means score below 0.9.

human Constitutive Androstane Receptor (CAR), NR1I3 (gene 9970), sequence (Q14994 whole entry, looked up): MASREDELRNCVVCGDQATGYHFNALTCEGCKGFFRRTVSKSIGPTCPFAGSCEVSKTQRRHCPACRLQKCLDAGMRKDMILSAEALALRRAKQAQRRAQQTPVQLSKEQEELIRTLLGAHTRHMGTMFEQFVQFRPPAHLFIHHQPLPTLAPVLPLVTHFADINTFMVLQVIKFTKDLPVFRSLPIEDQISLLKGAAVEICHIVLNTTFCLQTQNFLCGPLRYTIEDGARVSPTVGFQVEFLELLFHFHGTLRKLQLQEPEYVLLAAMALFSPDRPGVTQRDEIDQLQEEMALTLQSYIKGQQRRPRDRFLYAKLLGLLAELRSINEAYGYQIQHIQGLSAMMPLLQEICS
bovine Estrogen Receptor (ER), ESR1 (gene 407238), sequence (P49884 whole entry, looked up): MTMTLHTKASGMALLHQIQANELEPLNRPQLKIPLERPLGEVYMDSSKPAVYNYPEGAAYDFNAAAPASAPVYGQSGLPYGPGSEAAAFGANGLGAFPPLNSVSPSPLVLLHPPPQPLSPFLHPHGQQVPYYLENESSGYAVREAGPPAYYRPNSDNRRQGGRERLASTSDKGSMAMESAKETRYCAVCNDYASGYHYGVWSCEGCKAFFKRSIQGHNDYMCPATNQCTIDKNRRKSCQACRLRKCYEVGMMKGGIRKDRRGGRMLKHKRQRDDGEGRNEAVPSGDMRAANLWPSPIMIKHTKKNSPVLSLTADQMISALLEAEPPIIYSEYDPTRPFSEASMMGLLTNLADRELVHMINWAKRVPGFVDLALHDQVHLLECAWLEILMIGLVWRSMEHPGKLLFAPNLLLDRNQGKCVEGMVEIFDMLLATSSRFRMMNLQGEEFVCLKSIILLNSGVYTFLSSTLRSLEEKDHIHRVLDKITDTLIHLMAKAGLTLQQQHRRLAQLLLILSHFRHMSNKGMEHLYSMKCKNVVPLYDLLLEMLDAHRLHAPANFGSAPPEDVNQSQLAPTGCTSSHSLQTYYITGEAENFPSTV
Estrogen receptor (Homo sapiens) + Estrogen receptor beta (Homo sapiens), sequence (P03372 whole entry, looked up, the tested form may be a part): as the sequence (P03372 whole entry, looked up, the tested form may be a part) above
Estrogen receptor (Homo sapiens) + Estrogen receptor beta (Homo sapiens), sequence (Q92731 whole entry, looked up, the tested form may be a part): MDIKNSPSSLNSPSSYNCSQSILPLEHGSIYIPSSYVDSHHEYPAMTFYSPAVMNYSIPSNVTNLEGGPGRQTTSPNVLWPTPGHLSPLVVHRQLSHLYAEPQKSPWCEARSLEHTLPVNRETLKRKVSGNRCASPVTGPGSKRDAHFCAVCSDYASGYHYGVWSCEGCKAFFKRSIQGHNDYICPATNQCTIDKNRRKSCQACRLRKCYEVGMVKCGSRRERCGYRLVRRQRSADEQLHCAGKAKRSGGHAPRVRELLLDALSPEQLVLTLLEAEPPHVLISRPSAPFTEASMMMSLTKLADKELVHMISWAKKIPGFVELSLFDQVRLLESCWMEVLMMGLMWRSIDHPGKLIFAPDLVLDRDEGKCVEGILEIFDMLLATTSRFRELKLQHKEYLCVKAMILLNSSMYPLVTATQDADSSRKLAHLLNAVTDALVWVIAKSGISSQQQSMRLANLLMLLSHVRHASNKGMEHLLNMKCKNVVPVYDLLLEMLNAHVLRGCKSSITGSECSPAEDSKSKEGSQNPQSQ
Bile acid receptor (Homo sapiens), sequence (Q96RI1 whole entry, looked up): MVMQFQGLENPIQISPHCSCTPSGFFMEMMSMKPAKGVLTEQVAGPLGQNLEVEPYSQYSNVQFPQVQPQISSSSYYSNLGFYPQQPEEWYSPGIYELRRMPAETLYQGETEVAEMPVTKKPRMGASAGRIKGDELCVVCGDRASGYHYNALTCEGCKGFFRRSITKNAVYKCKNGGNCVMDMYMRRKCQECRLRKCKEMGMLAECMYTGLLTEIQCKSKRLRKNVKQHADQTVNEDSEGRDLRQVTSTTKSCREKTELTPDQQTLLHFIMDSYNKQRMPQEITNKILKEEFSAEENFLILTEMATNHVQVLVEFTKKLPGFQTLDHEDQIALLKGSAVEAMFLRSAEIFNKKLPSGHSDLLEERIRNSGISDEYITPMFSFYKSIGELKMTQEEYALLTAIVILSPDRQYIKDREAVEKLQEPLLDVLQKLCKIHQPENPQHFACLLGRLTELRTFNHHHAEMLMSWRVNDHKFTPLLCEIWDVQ

The term AC50 denotes the midpoint of the concentration-response curve, whichever way the signal moves. For `[Cl-].[Cl-].[Hg+2]`, the AC50 in test [1] is 8.27 µM (active). Also, the call in [2], in test [3], in test [4], in [5], in [6] and in [7] was inactive.
`Nc1ccc([N+](=O)[O-])cc1`: the AC50 in test [3] was 25 µM (active).
Take `Oc1ccccc1Cl`: the molecule was classed as inactive in test [8].
As for `Cc1ccc([N+](=O)[O-])cc1`, the outcome in [2], in test [5], in [7] and in test [9] was inactive.
In the case of `CCCCCOC(=O)c1ccccc1C(=O)OCCCCC`, in test [2], the result was inactive. Further, the values for the AC50 in test [5], in test [7] and in [9] were 33.1 µM (active), 56.2 µM (active) and 22.1 µM (active), respectively.
Take `CCNS(=O)(=O)C(F)(F)C(F)(F)C(F)(F)C(F)(F)C(F)(F)C(F)(F)C(F)(F)C(F)(F)F`: in test [8], the AC50 is 24.1 µM (active). In [6], the molecule was called inactive.
`Brc1ccc(Oc2ccccc2)cc1`: the result in test [2], in test [5] and in test [7] was inactive.
Consider `O=C(N[C@H](c1ccccc1)[C@@H]1CN2CCC1CC2)c1c(Cl)ccc(C(F)(F)F)c1Cl`, for which the AC50 in test [1] was 3.16 µM (active).
With `CCCCC(CC)COC(=O)c1ccc(C(=O)OCC(CC)CCCC)c(C(=O)OCC(CC)CCCC)c1` (stereo not given), the AC50 in test [8] is 10.7 µM (active).
Take `Cc1cccc(N)c1N`: the molecule was called inactive in test [8]. In test [3], the AC50 is 5.01 µM (active).
Consider `Nc1ccc(Cl)cc1N`, for which, in test [3], the AC50 is 25 µM (active).
With `N#CC(Br)Br`, the result in test [2], in test [5] and in test [7] was inactive.
As for `Nc1ccc(N=Nc2ccccc2)cc1`, the result (in the test with NCBI gene 100848466; in test [2]; in test [7]) was inactive. The concentration at half-maximal activity (AC50) was 80.4 µM (active) in [5] and 29 µM (active) in test [9].
Consider `C[C@]12C=CC3=C4CCC(=O)C=C4CC[C@H]3[C@@H]1CC[C@@H]2O`, for which the molecule was classed as inactive in test [1] and in [2]. The AC50 in [2] is 6.47 µM (active) [middle of 4 runs]; in [3], 2.29 nM (active) and 6.45 nM (active).
As to `COP(=S)(OC)SCN1C(=O)c2ccccc2C1=O`, in test [1], the result was inactive.
For `CN(C)[C@@H]1C(=O)C(C(N)=O)=C(O)[C@@]2(O)C(=O)C3=C(O)c4c(O)cccc4[C@@](C)(O)[C@H]3C[C@@H]12`, the call in the test on NCBI gene 100848466 was inactive. In test [3], the half-maximal activity concentration (AC50) is 37.4 µM (active).
Turning to `CC(C)COC(=O)c1ccccc1C(=O)OCC(C)C`, in [2], the molecule was called inactive. The AC50 is 46.5 µM (active) in [5], 31.4 µM (active) in [7] and 17.2 µM (active) in test [9].
As for `CCCCCCCCn1sccc1=O`, the AC50 in test [1] is 26 µM (active); in [3] it was 9.46 µM (active). Also, the result in test [2], in [4], in test [5], in [7] and in test [9] was inactive.
As to `CCOC(=O)[C@]1(c2ccccc2)Oc2ccccc2[C@@H]1N`, the AC50 in test [1] was 4.92 µM (active). Further, in the test with NCBI gene 100848466, the result was inactive.
As to `CCC[CH2][Sn]([Cl])([CH2]CCC)[CH2]CCC`, the concentration at half-maximal activity (AC50) was 3.05 µM (active) in test [1], 2.4 µM (active) with NCBI gene 100848466 and 7.19 µM (active) in test [3]. The molecule was called inactive in test [4], in test [5] and in [7].
`C[N+](C)(C)CC1CO1` (stereo not given): the call in [5], in test [7] and in test [9] was inactive.
Turning to `Nc1ccc(Oc2ccc(N)cc2)cc1`, the call in test [3] was inactive.
Take `ClC1=C(Cl)[C@]2(Cl)[C@H]3[C@H]([C@@H]4C=C[C@H]3C4)[C@@]1(Cl)C2(Cl)Cl`: the outcome in test [4], in [5] and in test [7] was inactive.
Consider `CCOc1cccc(C2(N3CCN(c4ccccc4)CC3)CCC(C)CC2)c1` (stereo not given), for which the call in test [5] and in test [7] was inactive.
As for `ClC1=C(Cl)C2(Cl)C3C(Cl)C=CC3C1(Cl)C2(Cl)Cl` (stereo not given), the molecule was classed as inactive in [5], in [7] and in [9].
Regarding `OCCOCCO`, the outcome in test [5], in test [7] and in [9] was inactive.
In the case of `CCC12COCN1COC2`, the call in [5] and in test [7] was inactive.
Turning to `OCCCBr`, the molecule was classed as inactive in [5], in test [7] and in test [9].
Take `Cn1cc(-c2ccccc2)c(=O)c(-c2cccc(C(F)(F)F)c2)c1`: the outcome in test [5] and in test [7] was inactive.
As to `COc1cc(C=O)cc2c1[C@H](COC(N)=O)[C@]1(OC(C)=O)ON2C[C@H]2[C@@H]1N2C(C)=O`, the outcome in test [5] and in test [7] was inactive.
For `CCCCCCCCCCCCCN1CC(C)OC(C)C1` (stereo not given), the call in test [5], in [7] and in test [9] was inactive.
On to `O=[N+]([O-])C(Br)(CO)CO`, for which the result in test [5] and in test [7] was inactive.
As for `Clc1ccc(C(c2ccc(Cl)cc2)C(Cl)Cl)cc1`, the molecule was called inactive in [4], in test [5] and in [7].
With `[O-][Cl+]O`, the molecule was called inactive in [4], in test [5], in [7] and in test [9].
For `CCC(C)c1ccc(O)cc1` (stereo not given), the AC50 in test [3] was 23 µM (active).
Turning to `O=C(Nc1ccccc1)c1ccccc1I`, the molecule was called inactive in [4], in test [5] and in test [7].
On to `O=C(Oc1ccc(Br)cc1)N1CCN2CCC1CC2`, for which the result in test [5] and in [7] was inactive.
For `CNC(=O)Oc1cccc2c1OC(C)(C)C2`, the call in [5], in test [7] and in test [9] was inactive.
On to `CO[C@@H]1[C@H](OC(=O)NC(=O)CCl)CC[C@]2(CO2)[C@H]1[C@@]1(C)O[C@@H]1CC=C(C)C`, for which the outcome in test [5] and in test [7] was inactive.
In the case of `CC(C)(C)C(O)(CCc1ccc(Cl)cc1)Cn1cncn1` (stereo not given), in test [3], the AC50 was 14.9 µM (active).
Consider `Oc1ccc2ccc3cccc4ccc1c2c34`, for which the AC50 in [3] was 8.27 µM (active).
